Test results: PubChem BioAssay (Tox21)
Records with an inconclusive call do not appear. Entries that show only a call come without a potency. Active and inactive are the calls of the source. Calls follow the shape of the dose curve; as a rule, active = well fitted cell-killing curve with a large enough effect in the repeat runs; inconclusive = weak or mixed curves, or effect the other way; inactive = flat fitted curve, though single readings scatter.

Assay: qHTS assay to identify small molecule antagonists of the androgen receptor (AR) signaling pathway using the MDA cell line in the presence of 0.5 nM R1881 - cell viability counter screen (AID 1259242); also: nearly all actives have a fitted effect of over 45% in size
Settings: MDA-kb2 viability, CellTiter-Fluor protease fluorescence, 16 h; series mostly up to 92.4 µM
From the text: U.S. Tox21 Program National Center for Advancing Translational Sciences [NCATS] NIH Chemical Genomics Center [NCGC] U.S. Environmental Protection Agency [EPA] National Institutes of Environmental Health Sciences [NIEHS] National Toxicology Program [NTP] U.S. Food and Drug Administration [FDA] Tox21 Assay Overview: Androgen receptor (AR) is an important member of the nuclear receptor family. Its signaling plays a critical role in AR-dependent prostate cancer and other androgen related diseases. Considerable attention has been given in the past decades to develop methods to study and screen for the environmental chemicals that have the potential to interfere with metabolic homeostasis, reproduction, developmental and behavioral functions. Therefore AR binding assay for screening androgen antagonists can be used to identify potential endocrine disruptors. MDA-kb2 cells (from ATCC, deposited by Wilson et al.) were used to screen for AR inhibitors against Tox21 compound libraries. These cells are human breast carcinoma cells that were stably transfected with a luciferase reporter gene under control of the MMTV promoter that contains response elements for both androgen receptor (AR) and glucocorticoid receptor (GR). The current screening for identification of AR inhibitors against Tox21 libraries used lower concentration of (0.5 nM) R1881 as a stimulator. The cytotoxicity of the Tox21 compound libraries against MDA-kb2 cell line was tested by measuring live-cell protease activity using CellTiter-Fluor assay in the same wells.
Tox21 Assay Protocol Summary: MDA-kb2 cells (cells cultured without CO2) were dispensed at 3,000 cells/well in 4 uL of culture medium into white wall/solid-bottom 1536-well plates (Corning Life Sciences, Corning, NY) using a Multidrop Combi (ThermoFisher Scientific, Waltham, MA) dispenser. After the assay plates were incubated at a 37C and 0% CO2 for 5 hr, 23 nL of compounds dissolved in DMSO, positive controls or DMSO only was transferred to the assay plate by a Pintool station (Kalypsys, San Diego, CA). The transfer of compounds was followed by the addition of 1 uL of 0.5 nM (final concentration) agonist (R1881)/culture medium using a Flying Reagent Dispenser (FRD, Aurora Discovery, San Diego, CA). The plates were incubated at 37C and 0% CO2 for 16 hr. For cytotoxicity assay, 1 uL of CellTiter-Fluor reagent (Promega Corporation, Madison, WI) was added to each well using the FRD and after 30 min incubation at 37C and 0% CO2, The fluorescence intensity was measured using ViewLux plate reader (PerkinElmer, Shelton, CT).
Potency is read from the fitted curve at half-maximal effect.

Row | SMILES | Potency
1 | CC(C)(C)CCCCCCOC(=O)c1ccccc1C(=O)OCCCCCCC(C)(C)C | inactive
2 | CC1CCCC(=O)C1=O (stereo not given) | inactive
3 | CCSC(=O)N(CC)CC | inactive
4 | CC(C)c1ccc(C(=O)N=C(N)N)cc1S(C)(=O)=O | inactive
5 | CCOC(=O)c1c(N)sc2c1CCN(Cc1ccccc1)C2 | inactive
6 | NC(=O)c1ccccc1[N+](=O)[O-] | inactive
7 | Nc1ccc(N=Nc2ccc(N)cc2)cc1 | inactive
8 | O=S(=O)(O)CO | inactive
9 | O=C(/C=C/c1ccc([N+](=O)[O-])cc1)c1ccccc1 | inactive
10 | CCN(CC)CCOC(=O)C(c1ccccc1)c1ccccc1 | inactive
11 | Cc1ccc(N(CC2=NCCN2)c2cccc(O)c2)cc1 | inactive
12 | CCCCCCC(O)CCCCCCCCCCC(=O)OC (stereo not given) | inactive
13 | COc1ccc(CCN(C)CCCN2CCc3cc(OC)c(OC)cc3CC2=O)cc1OC | inactive
14 | CCCCCCCCCCCCCCCC(=O)OCC | inactive
15 | C[C@H](CS)C(=O)N1CCC[C@H]1C(=O)O | inactive
16 | CCC(C)(C)C(=O)O | inactive
17 | C/C(C=O)=C\c1ccccc1 | inactive
18 | CCCCCCC(CO)CCCC (stereo not given) | inactive
19 | C=C(C)C(=O)OCCC(F)(F)C(F)(F)C(F)(F)C(F)(F)C(F)(F)C(F)(F)F | inactive
20 | O=c1[nH]c2cc(C(F)(F)F)c(N3CCOCC3)cc2n(CP(=O)(O)O)c1=O | inactive

Row | SMILES | Potency
21 | CNS(=O)(=O)c1cc(C(=O)N2CCC(CCN3C4CCC3CC(n3c(C)nc5ccccc53)C4)(c3cccc(F)c3)CC2)c(Cl)cc1F (stereo not given) | inactive
22 | Cc1c(C2(c3cc(Br)c(O)c(Br)c3C)OS(=O)(=O)c3ccccc32)cc(Br)c(O)c1Br | 10.5 µM (active)
23 | CC/C=C\C/C=C\C/C=C\CCCCCCCC(=O)OCC | inactive
24 | CCCCCCCCCCCSCC(=O)O | inactive
25 | COc1ccc(-c2cc(=S)ss2)cc1 | inactive
26 | Cc1ccc(Cl)cc1N | inactive
27 | c1ccc(CCCc2ccncc2)cc1 | inactive
28 | CCOC(=O)N1CCC(Nc2ccc(Cl)cc2N)CC1 | inactive
29 | CCN(CC)c1ccc(C(=C2C=CC(=[N+](CC)CC)C=C2)c2ccc(S(=O)(=O)O)cc2S(=O)(=O)[O-])cc1 | 27.3 µM (active)
30 | ClC1=C(Cl)C1(Cl)Cl | inactive
31 | BrC(Br)C(Br)Br | inactive
32 | CC(C)(C)C(O)/C=C/c1ccc2c(c1)OCO2 (stereo not given) | inactive
33 | O=C1CC[C@@H](C(=O)O)N1 | inactive
34 | Cc1cc(CCCOc2c(C)cc(-c3noc(C(F)(F)F)n3)cc2C)on1 | inactive
35 | O=C(Oc1ccccc1)c1ccc2ccccc2c1O | inactive
36 | CC(C)(C)C1(CCc2ccc(Cl)cc2)CO1 (stereo not given) | inactive
37 | CCN(CC)CC(=O)Nc1c(C)cccc1C(=O)OC | inactive
38 | CC(C)COC(=O)COc1cc(Cl)c(Cl)cc1Cl | inactive
39 | CCCCCCOC(=O)CCCCC | inactive
40 | Cc1oc(=O)oc1COC(=O)[C@@H]1N2C(=O)[C@@H](NC(=O)[C@H](N)c3ccccc3)[C@H]2SC1(C)C | inactive
